# Source: PubChem BioAssay
# A selection: hits, their analogues and other compounds. The true share with any hit is near 12%.
# JMJD2A Tudor = JMJD2A Tudor domain (human) inhibition | O75164 | AlphaScreen JMJD2A-Tudor / H3K4me3 peptide binding | Potency, µM (highest dose often 114 µM), for inactives: top-dose activity change, negative = inhibition, hits mostly inhibitors | 390,000 tested, 4.4% active | AID 504339; further: on the % scale 0 is the no-effect control and ±100 the full control effect; nearly all actives have a fitted effect of over 50% in size
# Sfp PPTase inh = blocks B. subtilis Sfp PPTase activity | Biochemical Sfp PPTase activity, qHTS | Q9F4F7 | Potency, µM, for inactives: largest response in the series, negative = inhibition, actives largely listed as inhibitors | AID 1490 | 310,000 tested, 3.5% active;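 further: the enzyme is Sfp with the accession as filed and its product quenches rhodamine fluorescence; 0% = enzyme reaction without inhibitor and -100% = no enzyme wells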
#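 Fluorescence-quenching assay with 15 nM Sfp, 5 uM rhodamine-CoA and 12.5 uM BHQ-2-labelled ybbR peptide in pH 7.6 Hepes/MgCl2 buffer. Enzyme was pre-incubated with compound for 15 min at room temperature. Rate was taken from the 30-min fluorescence change (525/598 nm).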
# HP1b chromo inh = blocks HP1-beta chromodomain binding to methylated histone tails | AlphaScreen HP1-beta / biotin-H3K9me3 peptide binding | Potency, µM (highest dose often 114 µM), for inactives: top-dose activity change, negative = inhibition, usual class: inhibitors | 390,000 tested, 0.56% active; further: nearly all actives have a fitted effect of over 70% in size
# Target sequence (P83916 whole entry, looked up): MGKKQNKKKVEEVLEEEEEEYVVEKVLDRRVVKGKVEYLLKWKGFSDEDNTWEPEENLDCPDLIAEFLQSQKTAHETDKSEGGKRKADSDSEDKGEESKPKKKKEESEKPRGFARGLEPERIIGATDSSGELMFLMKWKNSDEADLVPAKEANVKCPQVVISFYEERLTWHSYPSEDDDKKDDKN
#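 Compound inhibition of the preformed complex between 50 nM HP1-beta and 50 nM biotinylated H3K9me3 peptide was read by AlphaScreen. Buffer was PBS pH 7.4 with 0.01% Tween-20. Incubations ran 30 min at room temperature, with 10 ug/mL donor/acceptor beads.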
# BAZ2B block = blocks human BAZ2B; AID 504333; Q9UIF8; AlphaScreen BAZ2B-H3K14Ac peptide displacement; Potency, µM (highest dose often 114 µM), for inactives: at the top dose activity change, negative = inhibition, usual class: inhibitors; 360,000 tested, 4.4% active; further: on the % scale 0 is the no-effect control and ±100 the full control effect; nearly all actives have a fitted effect of over 60% in size
#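 AlphaScreen displacement of biotin-H3(5-23)K14Ac peptide (50 nM final) from BAZ2B (50 nM final) in PBS pH 7.4, 0.01% Tween-20; complex preformed 30 min RT, then compounds (top 110 uM) 30 min RT, beads 20 min dark.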
# G9a inh = blocks human histone lysine methyltransferase G9a | G9a H3K9 monomethylation, AlphaScreen, 2 h | 350,000 tested, 8.8% active | AID 504332 | Potency, µM (doses to about 102 µM), for the others: at the highest dose activity, negative = inhibition, usual class: inhibitors; further: on the % scale 0 is the no-effect control and ±100 the full control effect; nearly all actives have a fitted effect of over 75% in size
# Target sequence (Q96KQ7 913-1193 limits assumed): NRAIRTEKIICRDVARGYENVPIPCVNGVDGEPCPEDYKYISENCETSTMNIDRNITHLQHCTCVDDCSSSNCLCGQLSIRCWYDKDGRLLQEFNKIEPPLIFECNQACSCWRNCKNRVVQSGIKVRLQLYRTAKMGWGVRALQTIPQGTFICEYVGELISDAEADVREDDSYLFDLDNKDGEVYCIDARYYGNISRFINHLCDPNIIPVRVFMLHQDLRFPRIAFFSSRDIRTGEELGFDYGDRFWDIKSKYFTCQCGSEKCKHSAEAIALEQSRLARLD
#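 AlphaScreen detection with an anti-monomethyl H3K9 antibody quantified product after a 2 h room-temperature reaction containing 500 nM biotinylated H3K9 peptide, 20 µM SAM and 20 nM enzyme, which had been preincubated 15 min with compound.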
# PLK1 PBD inh = blocks phosphopeptide binding to human PLK1 polo-box domain; 360,000 tested, 2.8% active; Potency, µM, without a hit: max response, negative = inhibition, most hits filed as inhibitors; Plk1 PBD binding of FITC phosphopeptide, fluorescence polarization; P53350; AID 720504; further: series mostly up to about 57 µM; on the % scale 0 is the no-effect control and ±100 the full control effect; nearly all actives have a fitted effect of over 65% in size
# * marks the source's active call; other numbers are inactive results; ? = inconclusive; · = no result given; ! = not active in a repeat; [ ] = dose if it differs, or a comment. The call rests on the fitted dose curve; in most records, active means well fitted curve in the direction sought with a large enough effect; inconclusive means small, poorly fitted or top-dose-only effect, or another doubt; inactive means no such curve, though single readings can be large; an effect the other way counts as inactive or inconclusive. Potency means the concentration at half of the fitted maximal effect.
SMILES,JMJD2A Tudor,Sfp PPTase inh,HP1b chromo inh,BAZ2B block,G9a inh,PLK1 PBD inh
COc1cc(C(=O)NC(=S)NNC(=O)c2ccc3c(c2)OCO3)cc(OC)c1OC,-13%,10%,9%,-5%,35µM*,-3%
Cc1cccc(N2CCN(c3nc4ccccc4c4nnc(C)n34)CC2)c1C,-13%,·,30%,0%,-4%[59 µM],·
Cc1cc(C(=O)CSc2nc3ccc(Cl)cc3[nH]2)c(C)n1C,?,-7%,-2%,-8%,?,-21%
CCCCNC(=S)N1CCn2cccc2C1c1ccccc1 (stereo not given),-24%,7%,7%,·,56µM*,2%
Cc1cc2cc(C(=O)N3CCc4c([nH]c5ccccc45)C3c3ccccn3)ccc2o1 (stereo not given),35µM*,-19%,-18%,40µM*,?,3%
O=C(CSc1nnc(Cc2ccc3c(c2)OCO3)n1C1CCCCC1)NC1CCCC1,-8%[57.1 µM],3%,68%,6%,-2%[59 µM],-7%
Cc1ccc(CNC(=O)CCS(=O)(=O)c2cc3c(cc2C)NC(=O)CO3)cc1,-13%,21%,37%,7%,6%,0%
CCOC(=O)c1c(CN2CCN(c3ccccc3)CC2)oc2cc(Br)c(O)cc12,50µM*,7%,-6%,?,50µM*,-5%
O=C1c2ccccc2NC(c2cccc(O)c2)N1O (stereo not given),4%,-13%,49%,-16%,45µM*,0%
CCCn1cnc2cc(NCc3cccc(OC)c3)ccc21,?,-1%,-23%,?,-4%[12.7 µM],-9%
CN(c1ccccc1)S(=O)(=O)c1ccc(C(=O)Nc2nnc(-c3ccco3)o2)cc1,-31%,-17%,31%,·,?,?
Cc1oc(C(=O)O)cc1COc1cccc2ccccc12,-24%,15%,-3%,-31%,?,-12%
O=C(CCNNC(=O)c1ccncc1)NCc1ccccc1,3%,-27%,42%,5%,10µM*!,3%
Cc1c(C(=O)N2CCCCC2)c(S(=O)(=O)NCc2ccccc2Cl)c(C)n1C,?,17%,-5%,-19%[57.1 µM],17%,27µM*
Cc1ccc(N(CC(=O)NCCc2ccc(Cl)cc2)S(=O)(=O)c2c(C)noc2C)cc1,-8%,10%,32%,-3%,21%[59 µM],-15%
CC1(C(=O)NS(=O)(=O)c2ccccc2Cl)CCN1C(=O)c1ccco1 (stereo not given),·,·,·,·,·,-8%
O=C(NC1CCCCCC1)c1ccc(Br)o1,-1%,11%,29%,0%,-17%,-8%
Nc1ncnc2c1ncn2C1OC(C(=O)NC2CC2)C(O)C1O (stereo not given),-13%,·,28%,-2%,-5%[59 µM],-6%
Cc1ccc(NC(=O)CN2CCN(S(=O)(=O)c3ccc(F)cc3)CC2)cc1C,-19%,·,9%,-3%,-4%[12.7 µM],-6%
COc1ccc2[nH]cc(CCNc3ncncc3-c3ccccc3C)c2c1,·,-20%,·,·,8%[0.501 µM],·
COc1cccc(C(C(=O)NC(C)(C)C)N(C(=O)CCC(=O)Nc2cc(C)on2)c2ccc3c(c2)OCCO3)c1OC (stereo not given),0%,22%,34%,-1%,10%,-11%
O=C(Nc1nc(COc2ccccc2)cs1)C12CC3CC(CC(C3)C1)C2,15%,28%,108%,-3%,45µM*,-5%
COc1cc2[nH]c(=S)n(NC(=O)CC(C)C)c(=O)c2cc1OC,3.5µM*,?,-2%,?,4µM*,-4%
O=[N+]([O-])c1cc(Cl)ccc1N1CCN(c2ccccc2O)CC1,40µM*,2%,?,14µM*,?,-9%
O=C(NC(NC(=S)Nc1ccccc1C(=O)O)C(Cl)(Cl)Cl)c1ccccc1 (stereo not given),50µM*,35µM*,?,?,25µM*,6µM*
SMILES,JMJD2A Tudor,Sfp PPTase inh,HP1b chromo inh,BAZ2B block,G9a inh,PLK1 PBD inh
CCOc1ccccc1/C=C/c1nc2ccccc2[nH]c1=O,?,-2%,31%,0%,·,3.8µM*
Cc1ccc(O)c(CNc2ccccn2)c1,-12%,6%,26%,-8%,-31%,-6%
O=S1(=O)N=C(Oc2ccccc2-c2ccccc2)c2ccccc21,-17%,·,·,·,·,·
Cc1ccc(C)c(NCC(=O)NNC(=S)Nc2ccccc2)c1,-28%,13%,19%,-19%,22µM*,-4%
CCC(Oc1ccc(Br)cc1)C(=O)N1CCN(c2ncccn2)CC1 (stereo not given),1%,1%,4%,-5%,19%[12.7 µM],-9%
COc1ccc(C/C(C)=N/NC(=S)Nc2ccc(C)c(C)c2)cc1,32µM*,-6%,-30%,1%,28µM*,?
Clc1cccc(OCc2nc(-c3ccncc3)n[nH]2)c1,-6%,-7%,51%,1%,27%[59 µM],-11%
Cc1ccc(S(=O)(=O)CCC(=O)Nc2ccc(Br)cc2)cc1,-8%,6%,50%,-2%,?,-7%
CC(C)C(OC(=O)C1=Cc2ccccc2OC1)C(=O)NCC1CCCO1 (stereo not given),50µM*,·,?,·,·,21µM*
COc1ccc(/C=N/Nc2nc(NCc3ccco3)nc(Nc3ccc(OC)cc3)n2)cc1,-35%,15%,11%,?,-13%[59 µM],-2%
Cc1ccc(Nc2c3c(nc4ccccc24)CCC3)cc1F,-24%,·,32%,-27%,-25%[59 µM],·
Cc1ccc(S(=O)(=O)CCC(=O)OC(C)C(=O)c2c(C)[nH]c3ccccc23)cc1 (stereo not given),-3%,-1%,41%,-8%,-7%[59 µM],-4%
COc1cccc(CN2CCNC(=O)C2CC(=O)NC2CCCC2)c1OC (stereo not given),-24%,9%,9%,-16%,40µM*,-14%
COc1ccc(CN2CCC[C@]3(N[C@H](c4ccc(C(F)(F)F)cc4)[C@@H]4C(=O)N(Cc5ccccc5)C(=O)[C@@H]43)C2=O)cc1,·,·,·,·,·,-5%
Cc1cc(=O)[nH]c(N/N=C/c2ccc(F)cc2)n1,-20%,-15%,16%,1%,?,-15%
CCc1nc(N2CCN(CC(=O)NCC3CCCO3)CC2)c(C#N)c2c1COC(C)(C)C2 (stereo not given),-1%,-29%,33%,50µM*,·,-4%
CN(C)CCNc1ncnc2c1sc1nc(-c3ccccc3)c3c(c12)CCCC3,?,35µM*,-21%,?,?,11%
O=C(Cn1c(=O)n(Cc2ccco2)c(=O)c2cc(Cl)ccc21)NCC1CCCO1 (stereo not given),-16%,40µM*,16%,-27%,-44%[12.7 µM],0%
Cc1cccc(CCNC(=O)CC2C(=O)NCCN2Cc2ccccc2C)n1 (stereo not given),-13%,1%,43%,8%,50µM*,-5%
